Compound activity deposited in PubChem BioAssay by National Center for Advancing Translational Sciences (NCATS).
This is a sample that favours compounds with a hit; in the whole collection about 10% have one here.
G9a block: blocks human histone lysine methyltransferase G9a | hit rate 8.8% among 350,000 | G9a H3K9 monomethylation, AlphaScreen, 2 h | Potency, µM (top dose mostly 102 µM), usual class: inhibitors | Q96KQ7; also: nearly all actives have a fitted effect of over 75% in size
Target sequence (Q96KQ7 913-1193 limits assumed): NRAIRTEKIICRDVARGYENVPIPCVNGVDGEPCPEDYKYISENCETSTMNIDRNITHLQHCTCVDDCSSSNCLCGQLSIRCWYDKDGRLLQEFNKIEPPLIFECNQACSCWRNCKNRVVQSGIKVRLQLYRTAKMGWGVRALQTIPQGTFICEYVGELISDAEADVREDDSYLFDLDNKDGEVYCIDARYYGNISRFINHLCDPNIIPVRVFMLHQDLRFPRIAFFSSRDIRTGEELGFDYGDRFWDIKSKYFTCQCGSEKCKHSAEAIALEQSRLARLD
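Quantitative HTS format: methyltransferase activity on a biotin-tagged H3K9 peptide is measured by AlphaScreen, using a rabbit anti-monomethyl-H3K9 antibody with streptavidin donor and anti-IgG acceptor beads. Final levels are 20 nM enzyme, 500 nM peptide, 20 uM SAM; 2 h RT.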
JMJD2A Tudor inh: JMJD2A Tudor domain (human) inhibition | O75164 | AlphaScreen JMJD2A-Tudor / H3K4me3 peptide binding | Potency, µM (top dose mostly 114 µM), actives largely listed as inhibitors | hit rate 4.4% among 390,000 | AID 504339; also: nearly all actives have a fitted effect of over 50% in size
GLS inhibitor: glutaminase GLS (human) inhibition | O94925 | Potency, µM (top dose mostly 45.5 µM), actives largely listed as inhibitors | AID 624170 | hit rate 0.21% among 410,000 | GLS enzymatic activity, qHTS titration
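hKGA; 45 mM KH2PO4 pH 8.2 + 0.02% Tween-20; cpd via pin tool; 1 mM Gln soln; GluOx/HRP/Amplex Red; RT 30 min; fluor. t0 & final.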
BAZ2B inh: blocks human BAZ2B | AID 504333 | AlphaScreen BAZ2B-H3K14Ac peptide displacement | Q9UIF8 | hit rate 4.4% among 360,000 | Potency, µM (series often up to 114 µM), usual class: inhibitors; also: nearly all actives have a fitted effect of over 60% in size
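BAZ2B (50 nM) with biotin-H3(5-23)K14Ac peptide (50 nM) in PBS pH 7.4, 0.01% Tween-20, preformed 30 min, then compound 30 min at room temperature; top concentration 110uM. AlphaScreen streptavidin donor/nickel chelate acceptor beads (10 ug/mL final), 20 min dark, signal read.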
HP1b binding inh: HP1-beta chromodomain-methylated histone interaction inhibition. hit rate 0.56% among 390,000. AlphaScreen HP1-beta / biotin-H3K9me3 peptide binding. P83916. Potency, µM (top dose mostly 114 µM), most hits filed as inhibitors; also: nearly all actives have a fitted effect of over 70% in size
Target sequence (P83916 whole entry, looked up): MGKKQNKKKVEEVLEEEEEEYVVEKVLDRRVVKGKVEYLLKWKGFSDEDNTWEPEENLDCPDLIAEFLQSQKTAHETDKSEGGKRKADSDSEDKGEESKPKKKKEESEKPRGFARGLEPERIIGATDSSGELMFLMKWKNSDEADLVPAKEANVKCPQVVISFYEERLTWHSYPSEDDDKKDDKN
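Compound inhibition of the preformed complex between 50 nM HP1-beta and 50 nM biotinylated H3K9me3 peptide was read by AlphaScreen. Buffer was PBS pH 7.4 with 0.01% Tween-20. Incubations ran 30 min at room temperature, with 10 ug/mL donor/acceptor beads.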
Of the large screens only hits and unclear results are named; the others gave an inactive call. Calls follow the shape of the dose curve; as a rule, active = well fitted curve in the direction sought with a large enough effect; inconclusive = small, poorly fitted or top-dose-only effect, or another doubt; inactive = no such curve, though single readings can be large; an effect the other way counts as inactive or inconclusive.

Cc1cc(C(=O)Nc2nnc(C(F)(F)F)s2)cs1	none
CCN(C(=O)CSc1nnc(NCc2ccccc2)s1)C1CCS(=O)(=O)C1 (stereo unspecified)	none
COc1cc2c(cc1OC)C(C)N(C(=O)Cn1ncc3c1-c1ccccc1OC3)CC2 (stereo unspecified)	G9a block 79µM
CCN(CC)S(=O)(=O)c1cc(NC(=O)CN2C(=O)NC3(CCCc4ccccc43)C2=O)ccc1C (stereo unspecified)	G9a block 50µM
O=[N+]([O-])c1ccc(NN=Cc2ccc(O)cc2O)nc1	none (no result: G9a block, BAZ2B inh)
CCN1/C(=C/c2ccc3cc(C)ccc3[n+]2CC)Sc2ccccc21	G9a block 7.9µM, BAZ2B inh 45µM, HP1b binding inh inconclusive
CC(C)N1C(=O)/C(=C\c2nc3ccccc3c(=O)n2-c2ccccc2)c2ccccc21	G9a block inconclusive, JMJD2A Tudor inh 35µM, BAZ2B inh 10µM, HP1b binding inh inconclusive
CN1C(=O)C(=O)/C(=C(/O)c2ccccc2)C1c1ccc([N+](=O)[O-])cc1 (stereo unspecified)	none (no result: G9a block)
COc1ccc(O)c(C(=O)CC(=O)c2ccc(F)cc2)c1	G9a block 79µM, JMJD2A Tudor inh inconclusive, BAZ2B inh inconclusive, HP1b binding inh inconclusive
COc1ccccc1-n1cnnc1SCC(=O)Nc1ncc(Cl)cc1Cl	JMJD2A Tudor inh 50µM
CCn1nc(NS(=O)(=O)c2ccc(C)cc2)c2cc3ccccc3nc21	none (no result: G9a block)
COc1cccc(CNS(=O)(=O)c2ccc(-n3cnnn3)c(C)c2)c1	none
CC(C)(C)NC(=O)CN(Cc1ccc2c(c1)OCO2)C(=O)CNS(=O)(=O)c1ccccc1	JMJD2A Tudor inh 79.4µM
c1cncc(Nc2c3ccccc3nc3ccccc23)c1	G9a block inconclusive
CC12CC3(C)CC(C)(C1)CC(C(=O)Nc1nn[nH]n1)(C2)C3	G9a block 35µM, JMJD2A Tudor inh 50µM, BAZ2B inh inconclusive
N#Cc1ccc(OCCN2CCc3ccccc3C2)cc1	JMJD2A Tudor inh 25µM, HP1b binding inh inconclusive (no result: G9a block, BAZ2B inh)
Cc1ncc(CO)c(/C=N/NC(=S)Nc2ccc(Cl)c(Cl)c2)c1O	JMJD2A Tudor inh inconclusive, BAZ2B inh 22µM, HP1b binding inh inconclusive (no result: G9a block)
CCOC(=O)c1nn(-c2cccc(Cl)c2)c(C)c1C(C)=O	none
O=C(c1ccc([N+](=O)[O-])cc1)N1CCCC1	none
CCn1c(SCCC(=O)O)nnc1-c1cccnc1	G9a block 45µM
O=C(N/C(=C/c1ccc(F)cc1)C(=O)N1CCCC1)c1ccccc1	none
O=C(/C(=C/O)N=Nc1ccc(Cl)cc1)c1ccncc1	JMJD2A Tudor inh inconclusive, BAZ2B inh 32µM
CCN=C1S/C(=C\c2ccc(Sc3ccc(Cl)cc3)o2)C(=O)N1CC	none
O=C(O)Cn1c(=O)c(-c2ccccc2)nc2ccccc21	none (no result: G9a block)
CCOc1ccc(C(=O)Nc2cccc(-c3ccc(N4CCOCC4)nn3)c2)cc1OCC	G9a block 45µM
COc1ccc(-c2[nH]ncc2CN(C)C(C)c2ccncn2)c(F)c1 (stereo unspecified)	none (no result: G9a block)
Cc1cccc(OCC(=O)NC(Cc2c[nH]c3ccccc23)C(=O)O)c1C (stereo unspecified)	G9a block 40µM
CN(C(=O)CN1C(=O)/C(=C/c2ccccc2F)SC1=S)C1CCS(=O)(=O)C1 (stereo unspecified)	BAZ2B inh 45µM
CCCc1cc(C(=O)Nc2cccc([N+](=O)[O-])c2)cs1	BAZ2B inh inconclusive (no result: G9a block)
N#Cc1cc[n+](CC(=O)c2ccc(NC(=O)c3ccccc3)cc2)cc1	G9a block 71µM
CN(c1ccccc1)c1ccc(/C=C(\C#N)c2nnc3n2CCCCC3)cc1[N+](=O)[O-]	G9a block 40µM, JMJD2A Tudor inh 45µM, BAZ2B inh 45µM, HP1b binding inh inconclusive
Cc1cc(C(=O)O)ccc1-c1ccc(/C=C2\SC(=O)N(CC(=O)Nc3ccc4c(c3)OCO4)C2=O)o1	BAZ2B inh 18µM (no result: JMJD2A Tudor inh, GLS inhibitor, HP1b binding inh)
O=C(COc1ccccc1Cl)OCc1cc(=O)n2nc(C3CC3)sc2n1	none
Cc1ccc2c(c1)Sc1c(ccc3ccccc13)N2	G9a block inconclusive, JMJD2A Tudor inh inconclusive, BAZ2B inh 40µM, HP1b binding inh inconclusive
c1ccc(-n2cnc3cc(NCc4ccco4)ccc32)cc1	G9a block 11µM, JMJD2A Tudor inh 79µM, BAZ2B inh inconclusive, HP1b binding inh inconclusive
O=C(O)c1ccc(/C=N/N2CCN(C3c4ccccc4-c4ccccc43)CC2)cc1	BAZ2B inh 45µM (no result: G9a block)
CSc1nnc(-c2sc3cc(C(F)(F)F)cnc3c2-c2ccccn2)n1C	none
CCN(CCCNC(=O)CN1N=C(c2ccc(C)cc2)CCC1=O)c1ccccc1	G9a block 10µM, JMJD2A Tudor inh 56µM, BAZ2B inh 14µM, HP1b binding inh inconclusive
Cc1ccc(C)c(OCC(=O)Nc2ccc(S(=O)(=O)Nc3ccccn3)cc2)c1	G9a block 50µM
COc1cc(OC)cc(C(=O)Nc2nc(CC(=O)NC(C)c3ccccc3)cs2)c1 (stereo unspecified)	G9a block inconclusive, BAZ2B inh 50µM
CCCCN(CCCNC(=O)CN1N=C(c2ccc(C)cc2)CCC1=O)c1ccccc1	G9a block 14µM, JMJD2A Tudor inh 40µM, BAZ2B inh 20µM, HP1b binding inh inconclusive
O=C(COC(=O)c1cc([N+](=O)[O-])ccc1N1CCOCC1)c1ccccc1Cl	JMJD2A Tudor inh inconclusive, BAZ2B inh inconclusive
COc1cccc(Cn2cnc3c(NS(=O)(=O)c4cc(Cl)ccc4Cl)c(C)c(C)cc32)c1	G9a block 8.9µM
Oc1ccc(-c2csc(-c3cccnc3)n2)c(O)c1	none (no result: BAZ2B inh)
CCn1c(SCC(=O)O)nnc1-c1ccccc1	none
CC1=CCC(/C=N\Nc2nnc3c(n2)[nH]c2ccccc23)CC1 (stereo unspecified)	BAZ2B inh 50µM (no result: JMJD2A Tudor inh, GLS inhibitor, HP1b binding inh)
Cc1ccc(S(=O)(=O)N=Nc2c(O)[nH]c3ccccc23)cc1	G9a block 1.58µM, BAZ2B inh inconclusive
CC(=O)Nc1ccc(NC(=O)c2cccc(-c3cc4ccccc4oc3=O)c2)cc1	none
Clc1cc(Br)ccc1OCCN1CCOCC1	G9a block 10µM, JMJD2A Tudor inh 0.79µM, BAZ2B inh inconclusive, HP1b binding inh inconclusive
Cc1ccccc1NC(=O)CSc1nc2ccccc2c2nc(CCn3c(C)nc4ccccc43)nn12	none
COc1ccccc1CNC(=O)COC(=O)c1cc(C)oc1C	none
CCOC(=O)N1CCN(Cc2ccc3ccccc3c2)CC1	JMJD2A Tudor inh 25µM, BAZ2B inh inconclusive, HP1b binding inh inconclusive (no result: G9a block)
Cc1cccc(C(=O)NC(=S)NNC(=O)c2ccccc2Cl)c1	G9a block 7.9µM
